Assay results reported in PubChem BioAssay (NCI).
Several values for one entry are separate records, joined by “and”; a condition that tells them apart may be missing. Equal values may be shown once. About 83,000 compounds went through this panel and 20% of them were active in at least one assay; those are over-represented in the sample as a whole.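 Method: cells in 96-well plates; compound added at one concentration; 48 h incubation; percent growth measured; values under 10 scored active.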 Activity calls are given as the source filed them.

Experiments:
Assay in all cases: NCI-60 one-dose screen, 48 h (100 = growth as untreated, 0 = no growth, -100 = all killed)
UACC-62 melanoma = conditions: 10 µM unless noted
TK-10 renal = conditions: 10 µM unless noted
HT29 colon = conditions: 10 µM
SNB-75 CNS = conditions: 10 µM
SNB-19 CNS = conditions: 10 µM
U251 CNS = conditions: 10 µM
PC-3 prostate = conditions: 10 µM
SK-MEL-5 melanoma = conditions: 10 µM
LOX IMVI melanoma = conditions: 10 µM
SK-MEL-28 melanoma = conditions: 10 µM
SK-MEL-2 melanoma = conditions: 10 µM
SN12C renal = conditions: 10 µM
UO-31 renal = conditions: 10 µM
ACHN renal = conditions: 10 µM
CAKI-1 renal = conditions: 10 µM
A498 renal = conditions: 10 µM
CCRF-CEM leukemia = conditions: 10 µM
EKVX NSCLC = conditions: 10 µM
HL-60(TB) leukemia = conditions: 10 µM

Question: `C[C@H]1CC[C@@]2(NC1)O[C@H]1C[C@H]3[C@@H]4CC[C@H]5C[C@@H](O)CC[C@]5(C)[C@H]4CC[C@]3(C)[C@H]1[C@@H]2C` was tested. Which growth (UACC-62 melanoma) did it give?
Answer: 8.84% [100 µM] (active) and 2.39% [100 µM] (active)

Question: What about the growth (TK-10 renal) of the same compound?
Answer: 25.1% [100 µM] (inactive) and -60.4% [100 µM] (active)

Question: For `Oc1c(Cl)cc(Cl)c2ccccc12.[Cu+2]`, which growth (HT29 colon) is on record?
Answer: 92.5% (inactive)

Question: And the growth (SNB-75 CNS)?
Answer: 91% (inactive)

Question: What about the growth (SNB-19 CNS) of the same compound?
Answer: 121% (inactive)

Question: What about the growth (U251 CNS) of the same compound?
Answer: 108% (inactive)

Question: What about the growth (PC-3 prostate) of the same compound?
Answer: 88.4% (inactive)

Question: What about the growth (SK-MEL-5 melanoma) of the same compound?
Answer: 90.5% (inactive)

Question: And the growth (UACC-62 melanoma)?
Answer: 109% (inactive)

Question: And the growth (LOX IMVI melanoma)?
Answer: 37.7% (inactive)

Question: And the growth (SK-MEL-28 melanoma)?
Answer: 116% (inactive)

Question: What about the growth (SK-MEL-2 melanoma) of the same compound?
Answer: 86.1% (inactive)

Question: What about the growth (SN12C renal) of the same compound?
Answer: 99% (inactive)

Question: What about the growth (UO-31 renal) of the same compound?
Answer: 49% (inactive)

Question: What about the growth (TK-10 renal) of the same compound?
Answer: 119% (inactive)

Question: And the growth (ACHN renal)?
Answer: 91.9% (inactive)

Question: And the growth (CAKI-1 renal)?
Answer: 96.4% (inactive)

Question: And the growth (A498 renal)?
Answer: 106% (inactive)

Question: And the growth (CCRF-CEM leukemia)?
Answer: 48.5% (inactive)

Question: What does the source list for `CC(=O)[O][Hg][c]1c(C)c(C)cc(C)c1C`?
Answer: growth (HT29 colon): -62.1% (active); growth (SNB-75 CNS): -81.2% (active); growth (SNB-19 CNS): 39.8% (inactive); growth (U251 CNS): -97.3% (active); growth (PC-3 prostate): -77.3% (active); growth (SK-MEL-5 melanoma): -57.5% (active); growth (UACC-62 melanoma): -26.1% (active); growth (LOX IMVI melanoma): -95.3% (active); growth (SK-MEL-28 melanoma): -37.9% (active); growth (SK-MEL-2 melanoma): -48.3% (active); growth (EKVX NSCLC): -62.9% (active); growth (SN12C renal): -13.8% (active); growth (UO-31 renal): -86.2% (active); growth (TK-10 renal): -82.6% (active); growth (ACHN renal): 34.1% (inactive); growth (CAKI-1 renal): -83.9% (active); growth (CCRF-CEM leukemia): 3.85% (active)

Question: `COc1ccc2c(ccc3oc([N+](=O)[O-])cc32)c1` was tested. Which growth (HT29 colon) did it give?
Answer: -8.59% (active)

Question: And the growth (SNB-75 CNS)?
Answer: -68.5% (active)

Question: What about the growth (SNB-19 CNS) of the same compound?
Answer: 5.8% (active)

Question: And the growth (U251 CNS)?
Answer: -8.64% (active)

Question: And the growth (PC-3 prostate)?
Answer: 9.56% (active)

Question: And the growth (SK-MEL-5 melanoma)?
Answer: -80.4% (active)

Question: And the growth (UACC-62 melanoma)?
Answer: -60.2% (active)

Question: What about the growth (LOX IMVI melanoma) of the same compound?
Answer: -35.9% (active)

Question: What about the growth (SK-MEL-28 melanoma) of the same compound?
Answer: -39.6% (active)

Question: What about the growth (SN12C renal) of the same compound?
Answer: 6.57% (active)

Question: What about the growth (UO-31 renal) of the same compound?
Answer: -13.4% (active)

Question: What about the growth (TK-10 renal) of the same compound?
Answer: -15% (active)

Question: What about the growth (ACHN renal) of the same compound?
Answer: 2.78% (active)

Question: And the growth (CAKI-1 renal)?
Answer: 5.89% (active)

Question: And the growth (CCRF-CEM leukemia)?
Answer: 4.13% (active)

Question: Which growth (HT29 colon) does the source give for `C#CC1(O)CCC(C(C)(C)C)CC1` (stereo not drawn) here?
Answer: 104% (inactive)

Question: And the growth (SNB-75 CNS)?
Answer: 113% (inactive)

Question: What about the growth (SNB-19 CNS) of the same compound?
Answer: 103% (inactive)

Question: What about the growth (U251 CNS) of the same compound?
Answer: 106% (inactive)

Question: And the growth (PC-3 prostate)?
Answer: 97.1% (inactive)

Question: And the growth (SK-MEL-5 melanoma)?
Answer: 105% (inactive)

Question: What about the growth (UACC-62 melanoma) of the same compound?
Answer: 104% (inactive)

Question: And the growth (LOX IMVI melanoma)?
Answer: 110% (inactive)

Question: And the growth (SK-MEL-28 melanoma)?
Answer: 120% (inactive)

Question: What about the growth (SK-MEL-2 melanoma) of the same compound?
Answer: 112% (inactive)

Question: And the growth (EKVX NSCLC)?
Answer: 118% (inactive)

Question: And the growth (SN12C renal)?
Answer: 104% (inactive)

Question: And the growth (UO-31 renal)?
Answer: 108% (inactive)

Question: And the growth (TK-10 renal)?
Answer: 106% (inactive)

Question: What about the growth (ACHN renal) of the same compound?
Answer: 104% (inactive)

Question: And the growth (CAKI-1 renal)?
Answer: 110% (inactive)

Question: What about the growth (CCRF-CEM leukemia) of the same compound?
Answer: 96.6% (inactive)

Question: What does the source list for `COc1cc([C@@H]2c3cc4c(c(O)c3C[C@H]3COC(=O)[C@@H]32)OCO4)cc(OC)c1OC`?
Answer: growth (HT29 colon): 12.9% (inactive); growth (SNB-75 CNS): 24% (inactive); growth (SNB-19 CNS): 7.28% (active); growth (U251 CNS): 23.8% (inactive); growth (PC-3 prostate): -0.628% (active); growth (SK-MEL-5 melanoma): -42.8% (active); growth (UACC-62 melanoma): 64.3% (inactive); growth (LOX IMVI melanoma): 19.9% (inactive); growth (SK-MEL-28 melanoma): 54.3% (inactive); growth (SK-MEL-2 melanoma): -25.1% (active); growth (EKVX NSCLC): 44.2% (inactive); growth (SN12C renal): 31.8% (inactive); growth (UO-31 renal): 32.7% (inactive); growth (TK-10 renal): 38.8% (inactive); growth (ACHN renal): 33.8% (inactive); growth (CAKI-1 renal): 20.3% (inactive); growth (HL-60(TB) leukemia): -33.5% (active); growth (CCRF-CEM leukemia): -5.4% (active)

Question: For `CC(=O)c1ccccc1O`, which growth (HL-60(TB) leukemia) is on record?
Answer: 85.9% (inactive) and 82.5% (inactive) and 101% (inactive)

Question: What does the source list for `CC(Cc1ccc2c(c1)OCO2)NN` (stereo not drawn)?
Answer: growth (HT29 colon): 98.7% (inactive); growth (SNB-75 CNS): 90.6% (inactive); growth (SNB-19 CNS): 105% (inactive); growth (U251 CNS): 88.9% (inactive); growth (PC-3 prostate): 76.3% (inactive); growth (SK-MEL-5 melanoma): 93.6% (inactive); growth (UACC-62 melanoma): 95.6% (inactive); growth (LOX IMVI melanoma): 92.2% (inactive); growth (SK-MEL-28 melanoma): 105% (inactive); growth (SK-MEL-2 melanoma): 101% (inactive); growth (EKVX NSCLC): 84.2% (inactive); growth (SN12C renal): 102% (inactive); growth (UO-31 renal): 96.7% (inactive); growth (TK-10 renal): 93% (inactive); growth (ACHN renal): 98.7% (inactive); growth (CCRF-CEM leukemia): 84.1% (inactive)
